Experimental data: the emibetuzumab library of Makowski et al. (2022)
Some of the results follow. The hit rate among all sequences tested is not known here.

B1: VH:VL chains; a variant is named by its letters at X, in order (parent)
chain 1: QVQLVQSGAEVKKPGASVKVSCKASGYTFTDYXMHWVRQAPGQGLEWMGXVNPNXXXTTYNQKFEGRVTMTTDTSTSTAYMELRSLRSDDTAVYYCARXNXLDXWGQGTTVTVSS
chain 2: DIQMTQSPSSLSASVGDRVTITCSVSSSVSSIYLHWYQQKPGKAPKLLIYSTSNLASGVPSRFSGSGSGTDFTLTISSLQPEDFATYYCQVYSGYPLTFGGGTKVEIK

Variants of: B1
Test: yeast display scFab, FACS + sequencing
Conditions: with MET
Method in brief: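 Heavy-chain CDR mutant scFab yeast surface library, enriched by two magnetic rounds on HGFR-Fc-coated Protein A beads and then by FACS. Cells were labelled with 1 nM HGFR-Fc in PBSB with 1% milk and anti-Myc for 3 h at room temperature, and the top 50% antigen-positive cells were gated. Round-3 sorted and input populations were deep sequenced in two replicates. Antigen binding call: positive if a sequence occurred in both antigen-positive samples, negative if it occurred only in input.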

Variant | antigen binding call
DGGRGDAF | no binding
DGTGGSGA chain 1 R67H | no binding
FRRRDAAF | no binding
YRRRGSAF | binds
YRRRGAAF | binds
VRRRGSLF | binds
DKGEGDGA | no binding
SKAGSDVA | no binding
FRGRGAWF | binds
FRTGSAWF | no binding
YRTRGAWF | binds
DRGRDAWF | no binding
YRGRGFWF | binds
YRGRSAWF | binds
YKGRGFWA | no binding
YAGGDDAA | no binding
VEAGTAVA | no binding
YRGRGAVF | binds
YAGRGDVF | no binding
YEGTGAVF | no binding
YRGRGAWF | binds
VAREDDWA | no binding
DATTDSVD | no binding

Variant | antigen binding call
YTKTSSVD | no binding
VKRGSSVD | binds
YTEEAAVD | binds
YKRGSSVD | binds
VARGGSVD | no binding
YTRKSSVD | no binding
VATTDSVD | no binding
VKRGSFVD | no binding
AATTDSVD | binds
YTRGASLD | no binding
DAGGGDWD | no binding
DAGGADVY | no binding
YATAADWD | no binding
ATRTDDVF | no binding
DEGEDAGA | no binding
SEEGSDAS | no binding
YKTGDSVD | binds
YKRRDSVD | binds
YKRGSFVD | no binding
YKRGSAVD | binds
YARGTAVD | no binding
DGGTNSSA | no binding
DEGGTALA | no binding

Variant | antigen binding call
SEGTGSGD | no binding
FGGEGDGA | no binding
YKTGDSWV | no binding
YKTGSSWD | binds
YKRGSSWD | binds
YKRGGSWD | binds
VKRATSWD | no binding
DGARNFGV | no binding
DTGANDWV | no binding
DATGGAAA | no binding
SKGRGAWD | binds
SRGRGSWD | binds
SAGGGAWV | no binding
SAGRGDWD | no binding
SRGRGAWD | binds
SKGGSAWD | no binding
SKGRGAWV | binds
SRGANAWD | no binding
SKAENAWV | no binding
DRGRDDLV | no binding
AATTDDAV | no binding
SGRGNAAD | no binding
ATTKSDGV | no binding

Variant | antigen binding call
VEGGTDVA | no binding
DAGTGSGA | no binding
YRRRGVVV | binds
YERRNDVV | binds
SREGGVVV | no binding
YEGTGDVV | no binding
YRRRGDVV | binds
YRRRGYVV | binds
YTRGADVV | no binding
YEGGTDVV | no binding
YRARGVVV | no binding
SGGRDSGV | no binding
AARADDSA | no binding
YRAEGYVV | binds
VGGGAAGV | no binding
YRGRGFSA | binds
YKGRGFSD | no binding
FRGRGFSA | no binding
YTEKTFSD | no binding
YRGRGFSD | binds
YRGRGVSD | binds
DTTGSDVY | no binding
ATGRAAGD | no binding

Variant | antigen binding call
FRTEGSAD | binds
FRTGGSAD | binds
FETGGYVY | no binding
SEARSSSV | no binding
YATEGVWV | no binding
DARGGSSV | no binding
AEREADWV | no binding
VETGNDVA | no binding
YRGKDSGS | binds
YRGKDAGA | binds
YRGGDYGA | no binding
YRGKDSGA | binds
VRRGDSSD | binds
VTGTGSSD | no binding
VEGGGSSS | no binding
VRAGDDSD | no binding
VRKKGVSS | no binding
VRGKGSSD | binds
VTGGDSSD | no binding
VRGKGSSS | binds
VAGTGSSD | no binding
VRTADDGA | no binding
VAATADVA | no binding

Variant | antigen binding call
YKEGAYAD | no binding
YKKTGYWV | no binding
YKGRGSLV | binds
YKGRGYLV | binds
YKGEGYGV | no binding
YKGEGDLV | no binding
YKGRGYAV | binds
YKETGYAV | binds
YGGRGYAV | no binding
DAARGDSA | no binding
AKGGGDVV | no binding
YAEEGVGY | no binding
YRARGAVA | binds
YRARGAGA | binds
YRARGFGA | no binding
YRARGVGA | binds
SEARSSSY | no binding
VEEEGAGV | no binding
DTTKSDGV | no binding
